Source: PubChem BioAssay
An excerpt weighted towards active compounds, which were near 1.9% of everything screened.
KLF5 inhibitor = kruppel-like factor 5 inhibition; actives 0.23% (n = 290,000); DLD-1 KLF5 promoter-luciferase reporter, luminescence; AID 1700; inhibition, % at 5 µM;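 active = inhibition above a per-plate limit of that plate's mean compound inhibition plus 3 SD, cut at about 60% in these data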;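 note: 0% = DMSO wells and 100% = LY294002 at 200 µM; higher means less KLF5 promoter-driven luciferase light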
IEC-6 cytotox = kills IEC-6 intestinal cells in KLF5 counter-screen; IEC-6 cytotoxicity, luminescence viability; inhibition, % at 5 µM; actives 0.78% (n = 290,000); AID 1825;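 note: 0% = plate median of test compound wells and 100% = cytotoxic reference compound wells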
BaF3 parental = parental Ba/F3 viability inhibition as JAK2V617F counter-screen; inhibition, % at 5.6 µM; AID 1486; CellTiter-Glo ATP luminescence; actives 1.1% (n = 220,000);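 active = inhibition above a per-campaign cutoff, the mean inhibition of all tested compounds plus 3 SD, cut at about 27% in these data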;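 note: 0% = DMSO wells and 100% = JAK Inhibitor I control wells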
Ba/F3 V617F tox = reduce viability of Ba/F3 cells dependent on JAK2V617F. actives 1.1% (n = 220,000). Ba/F3 EpoR-JAK2V617F viability, ATP luminescence. inhibition, % at 5.6 µM;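 active = inhibition above the campaign mean plus 3 SD over all tested compounds, cut at about 24% in these data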;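 note: cytokine-independent growth of Ba/F3 cells driven by EpoR plus mutant JAK2; 0% = DMSO-treated cells and 100% = JAK inhibitor I control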
APP 5UTR inh = APP translation inhibition | actives 0.82% (n = 190,000) | inhibition, % at 2 µM | AID 1285 | SH-SY5Y APP 5'UTR-luciferase reporter, luminescence;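 active = inhibition above a set limit, derived from the sample mean plus 3 SD, cut at about 45% in these data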
BaF3 tox 2 = counter-screen for JAK2V617F inhibitors: parental Ba/F3 viability inhibitors | shares compounds with Ba/F3 V617F tox | CellTiter-Glo luminescence; cells kept alive by added IL-3 | inhibition, % at 5.6 µM | actives 31% (n = 580);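 active = cell growth inhibition above the hit limit set in the earlier mutant JAK2 cell screen, cut at about 27% in these data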;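 note: plate controls were DMSO-treated cells for no effect and JAK Inhibitor I control wells for full effect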
JAK2V617F conf = Ba/F3 EpoR-JAK2V617F viability loss, confirmation; shares compounds with Ba/F3 V617F tox; CellTiter-Glo luminescence; inhibition, % at 5.6 µM; actives 66% (n = 580); AID 1521;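 active = mean inhibition above the hit cutoff derived in the earlier primary screen, cut at about 25% in these data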;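 note: 0% = DMSO-treated cells and 100% = JAK inhibitor I control wells; higher means lower luminescence from reduced cell ATP and viability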
IEC-6 cytotox cf = confirmation of cytotoxic compounds in rat IEC-6 intestinal epithelial cells; AID 1907; IEC-6 rat intestinal epithelial viability, luminescence; inhibition, % at 5 µM; shares compounds with IEC-6 cytotox; actives 63% (n = 1,900);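 note: 0% = vehicle and 100% = reference cytotoxic drug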
The depositor's hits bear a star; . = no result given; ! = not confirmed by another sample. Cut-off read from the data, not from the text of the source, unless noted: active = inhibition above about 22%; inactive = the rest.

SMILES | KLF5 inhibitor | IEC-6 cytotox | BaF3 parental | Ba/F3 V617F tox | APP 5UTR inh | others
CN(C)c1ccc(/C=C/C=C/c2sc3ccccc3[n+]2C)cc1 | 5 | 18 | 79* | 99* | .
COc1ccc(-n2c(C)nc3ccccc3c2=O)c([N+](=O)[O-])c1 | -45 | 8 | . | . | .
NC(=S)c1cn(C2OC(CO)C(O)C2O)c2ncnc(N)c12 (stereo not given) | 110* | 100* | 104* | 99* | .
C1=C(c2c[nH]c3ccccc23)CCN(Cc2ccccc2)C1 | 7 | 7 | 76* | 97* | -18
C=C1[C@@H](C)[C@H]2[C@H](Cc3ccccc3)NC(=O)[C@]23OC(=O)/C=C/[C@H](O)CCC[C@@H](C)C/C=C/[C@H]3[C@@H]1O | 32 | 87* | 48* | 44* | 54* | IEC-6 cytotox cf=85*
COc1cccc(-c2nn(CCC#N)cc2C(=O)Nc2ccccc2Cl)c1 | -31 | 8 | . | . | .
O=C(Nc1ccc(Cl)cc1)Nc1nccs1 | 24 | 68* | 79* | 85* | 60* | IEC-6 cytotox cf=60*
CC(C)C(=O)c1cn(Cc2ccccc2C#N)c2ccccc12 | -4 | 0 | -3 | -5 | -20
O=C(Nc1ccc(OC(=O)N2CCCC2)cc1)N1CCOCC1 | 7 | 0 | 4 | 0 | 4
O=c1[nH]c(=O)n(-c2ccccc2)c(O)c1/C=C1/C(c2ccccc2)=Nc2ccccc21 | 32 | 55* | 68* | 80* | 68*
CCC1(OC(=O)CN)C(=O)OCc2c1cc1n(c2=O)Cc2cc3ccccc3nc2-1 (stereo not given) | 104* | 96* | 96* | 99* | .
CN1C(=O)C(=Cc2ccccc2OS(=O)(=O)c2ccccc2)C(=O)N(C)C1=O | -13 | -2 | . | . | .
CN1CCN(Cc2cc3c(cc2[N+](=O)[O-])OCO3)CC1 | -6 | -1 | . | . | .
CC[C@@]1(O)C(=O)OCc2c1cc1n(c2=O)Cc2cc3c(NC(=O)CN)cccc3nc2-1 | 20 | 41* | 79* | 94* | . | IEC-6 cytotox cf=26*
Cc1cnc(NC(=O)CN2CCCCC2)s1 | -10 | 2 | . | . | .
CCC(C)NC(=O)CCC(=O)OC1O[C@H]2OC3(C)CC[C@H]4[C@H](C)CCC(C1C)C24OO3 (stereo not given in full) | 84* | 35* | . | . | . | IEC-6 cytotox cf=23*
COc1cc2c(cc1/C=C/[N+](=O)[O-])OCO2 | -9 | 42* | -5 | 10 | 23 | IEC-6 cytotox cf=17
C#CCOc1cc(C2C3=C(COC3=O)Nc3cc4c(cc32)OCO4)ccc1OC (stereo not given) | 52 | 78* | 25 | 5 | 92* | IEC-6 cytotox cf=57*
CC[n+]1c(/C=C/C=C/c2ccc(N(C)C)cc2)sc2ccccc21 | 23 | 37* | 92* | 99* | . | IEC-6 cytotox cf=58*
CCN(CC)Cc1c[nH]c2ccccc12 | 5 | 8 | 3 | 2 | -13
COc1ccc(C2=NS(=O)(=O)N(C)C(C(=O)N3CCC4(CC3)OCCO4)=C2)cc1OC | -16 | -5 | . | . | .
CC(=O)O[C@@]12CO[C@@H]1C[C@H](O)[C@@]1(C)C(=O)[C@H](O)C3=C(C)[C@@H](OC(=O)[C@H](O)[C@@H](NC(=O)c4ccccc4)c4ccccc4)C[C@@](O)([C@@H](OC(=O)c4ccccc4)C12)C3(C)C (stereo not given in full) | 53 | 92* | . | . | . | IEC-6 cytotox cf=71*
Nc1cc(Cl)c2nonc2c1[N+](=O)[O-] | 14 | 69* | 2 | 47* | 96* | IEC-6 cytotox cf=30*
Cc1ccc(Cn2ccccc2=N)cc1 | -4 | 3 | . | . | .
CC/C(=N\NC(=O)c1ccccc1)c1c(O)n(C2CCCCC2)c(=O)[nH]c1=O | -124 | 3 | . | . | .
SMILES | KLF5 inhibitor | IEC-6 cytotox | BaF3 parental | Ba/F3 V617F tox | APP 5UTR inh | others
O=c1[nH]c(=S)n(-c2ccccc2)c(O)c1/C=N/N1CCOCC1 | -9 | -3 | -1 | -2 | -9
C=C(C=O)CC1CC(O)[C@]2(C)OC3CC4OC5C[C@]6(C)O[C@]7(C)CCC8OC9C[C@]%10(C)OC%11C(C)=CC(=O)OC%11CC%10OC9C[C@@H](C)C8OC7CC6O[C@]5(C)CC5OC5C4OC3CC2O1 (stereo not given in full) | -10 | 11 | 97* | 97* | 96*
COC(=O)c1ccccc1-n1c(C)nc2ccccc2c1=O | -7 | 2 | 5 | -3 | -14
FC(F)(F)c1ccccc1CNCCc1c[nH]c2ccccc12 | -8 | 2 | . | . | .
COC(=O)C(O)(c1ccc(N(C)C)cc1)C(F)(F)F (stereo not given) | -33 | -3 | 9 | -1 | 4
C=C(CO)CC1CC(O)[C@]2(C)OC3CC4OC5C[C@]6(C)O[C@]7(C)CCC8OC9C[C@]%10(C)OC%11C(C)=CC(=O)OC%11CC%10OC9C[C@@H](C)C8OC7CC6O[C@]5(C)C/C=C\C4OC3CC2O1 (stereo not given in full) | 10 | 1 | 6 | 0 | 2
C[C@@H]1CC[C@H]2[C@@H](C)C(=O)O[C@@H]3O[C@@]4(C)CC[C@@H]1[C@]32OO4 | 12 | 4 | . | . | .
O=C1CN=C(c2ccc[nH]2)c2cc(Cl)ccc2N1 | 4 | 31* | 37* | 54* | . | IEC-6 cytotox cf=22
N=c1c2c(n(Cc3ccc(Cl)cc3Cl)c3c1CCC3)CCCC2 | 13 | 14 | 70* | 92* | 2
c1cncc(C2Nc3cccc4cccc(c34)N2)c1 | 27 | 38*! | 2 | 2 | . | IEC-6 cytotox cf=16
COC12C(COC(N)=O)C3=C(C(=O)C(C)=C(N)C3=O)N1CC1C2N1C (stereo not given) | 14 | 5 | 10 | 29* | . | BaF3 tox 2=50*;JAK2V617F conf=96*
CC(C)(C)c1cc([N+](=O)[O-])cc(C(C)(C)C)c1O | -1 | 0 | 3 | 1 | 5
C[C@H](NC(=O)CCC(=O)N1C[C@H]2C[C@H](C1)c1cccc(=O)n1C2)c1ccccc1 | -24 | 2 | . | . | .
Cc1nn(Cc2ccccc2Cl)c(C)c1C(=O)OCC(=O)NC1CCCC(C)C1C (stereo not given) | -16 | 0 | 11 | 76* | -9 | BaF3 tox 2=-3;JAK2V617F conf=0
[N-]=[N+]=NCCN1CCC(O)CCC1=O (stereo not given) | -23 | -5 | . | . | .
CCOc1ccc(-c2cc(C)[n+](CCO)c(-c3ccc(OCC)cc3)c2)cc1 | -16 | -1 | 72* | 57* | -5
Cn1cc(C(O)CN2CCCCC2)c2ccccc21 (stereo not given) | -41 | 2 | . | . | .
